Compound activity: PubChem, National Center for Advancing Translational Sciences (NCATS)
This is a sample that favours compounds with a hit; in the whole collection about 21% have one here.
IL-1B inflam inh: inflammasome signaling inhibition, IL-1 beta readout | THP-1 LPS/ATP IL-1B secretion, AlphaLISA, 16 h; stronger effect = lower value | activity change, % at 57.5 µM | 360,000 tested, 4.7% active | AID 743279; in the data active = activity change below about -50%; inconclusive = mostly about -30% to -49%
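Secreted IL-1B measured by AlphaLISA bead assay after 16 h compound exposure of THP-1 cells; compounds (final up to 57.5 uM) added 1 h before LPS (250 ng/mL) and ATP (1.25 mM) stimulation; lower signal means less secretion.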
TDP1 cell CPT: DT40-hTDP1 cell growth loss with CPT; chicken DT40 Tdp1-/-;hTDP1 cells + 20 nM CPT, ATP luminescence, 48 h; Potency, µM (top dose mostly 46.2 µM), inactives show at the top dose activity change, negative = growth inhibition, usual class: inhibitors; 420,000 tested, 12% active; also: potency is read from the fitted curve at half-maximal effect; nearly all actives have a fitted effect of over 55% in size
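Chicken DT40 Tdp1-/- cells complemented with human TDP1, 400 cells/well, exposed to compounds plus 20 nM camptothecin for at least 48 h at 37 C; viability read as ATP content by CellTiter-Glo luminescence.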
TDP1 cell noCPT: qHTS for Inhibitors of human tyrosyl-DNA phosphodiesterase 1 (TDP1): qHTS in cells in absence of CPT; DT40 Tdp1-/- hTDP1 cells, no CPT, ATP luminescence, 48 h; Potency, µM (series often up to 46.2 µM), inactives show top-dose activity change, negative = growth inhibition, actives largely listed as inhibitors; 420,000 tested, 15% active; also: potency is read from the fitted curve at half-maximal effect; nearly all actives have a fitted effect of over 55% in size
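Cells were dispensed at 400 per well, compounds added by pin tool, plates incubated ≥48 hr at 37 °C, then CellTiter-Glo added for 30 min at room temperature before luminescence reading. Line: DT40 Tdp1-/- complemented with hTDP1; camptothecin omitted.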
ELG1 repair inh: inhibitors of ELG1-dependent DNA repair in HEK293T cells. HEK293T ELG1-luciferase reporter, luminescence, 16 h; DNA damage induced by 5-fluorouridine. Potency, µM (top dose mostly 46.1 µM), inactives show at the highest dose activity change, negative = inhibition, usual class: inhibitors. 330,000 tested, 2.3% active. AID 504467; also: potency is read from the fitted curve at half-maximal effect; nearly all actives have a fitted effect of over 55% in size
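Quantitative HTS, concentration-response format. 2,000 cells/well co-treated with 5-fluorouridine and compound, 16 hr in 5% CO2 at 37 °C; ONE-Glo luminescence read after 30 min.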
RORg inh: inhibitors of mouse ROR gamma transcriptional activity; AID 2551; 310,000 tested, 5.4% active; P51450; Potency, µM (highest dose often 53.6 µM), inactives show at the highest dose activity change, negative = inhibition, hits mostly inhibitors; Drosophila S2 Gal4-RORgamma UAS-luciferase reporter, 20 h; also: potency is read from the fitted curve at half-maximal effect; nearly all actives have a fitted effect of over 60% in size
Target sequence (P51450 whole entry, looked up, the tested form may be a part): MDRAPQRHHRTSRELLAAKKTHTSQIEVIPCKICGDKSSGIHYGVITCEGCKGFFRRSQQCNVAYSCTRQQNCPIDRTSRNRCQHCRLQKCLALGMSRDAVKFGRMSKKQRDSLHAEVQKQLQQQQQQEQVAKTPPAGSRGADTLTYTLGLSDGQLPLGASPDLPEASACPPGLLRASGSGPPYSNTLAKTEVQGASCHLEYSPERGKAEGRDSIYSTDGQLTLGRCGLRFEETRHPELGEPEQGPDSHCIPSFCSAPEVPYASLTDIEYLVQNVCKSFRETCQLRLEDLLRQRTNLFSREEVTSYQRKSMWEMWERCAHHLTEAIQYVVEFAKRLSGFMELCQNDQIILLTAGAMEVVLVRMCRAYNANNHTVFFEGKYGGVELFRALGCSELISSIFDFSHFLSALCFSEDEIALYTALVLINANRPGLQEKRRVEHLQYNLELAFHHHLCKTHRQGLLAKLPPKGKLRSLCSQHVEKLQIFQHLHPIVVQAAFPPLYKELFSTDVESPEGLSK
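Luciferase reporter read in Schneider cells carrying Gal4-RORγ (mouse) and UAS-Photinus luciferase; cells given compound 1 h before 700 uM copper sulfate induction, then incubated 20 h at ambient temperature.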
VP16 counter: Gal4-VP16 reporter inhibition counter-screen | Potency, µM (series often up to 53.6 µM), inactives show top-dose activity, negative = inhibition, actives largely listed as inhibitors | AID 2546 | 310,000 tested, 3.5% active | Drosophila S2 Gal4-VP16 UAS-luciferase, luminescence, 20 h;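 also: Gal4-VP16 expression switched on by copper sulfate through the metallothionein promoter; potency is read from the fitted curve at half-maximal effect; nearly all actives have a fitted effect of over 50% in size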
* marks the source's active call; other numbers are inactive results; i = inactive; ? = inconclusive; nt = no result given; [ ] = dose if it differs, or a comment. Unless noted, calls follow the shape of the dose curve; as a rule, active = well fitted curve in the direction sought with a large enough effect; inconclusive = small, poorly fitted or top-dose-only effect, or another doubt; inactive = no such curve, though single readings can be large; an effect the other way counts as inactive or inconclusive. % is scaled to controls: 0 for no effect and ±100 for the full control effect.

SMILES | IL-1B inflam inh | TDP1 cell CPT | TDP1 cell noCPT | ELG1 repair inh | RORg inh | VP16 counter
COc1ccc(-c2nc3cc(C)ccc3cc2CN(C(=O)c2ccc(C)s2)C2CC2)cc1OC | nt | -11.9%[9.04 µM] | 20.6µM* | nt | nt | nt
CCOC(=O)c1ccc2nc(NC(C)=O)sc2c1 | -0.7 | -25.2% | ? | ? | ? | 4.9%
COc1ccc(N2CCN(C(=O)C3CCN(S(=O)(=O)c4cccs4)CC3)CC2)cc1 | 4.6 | ? | 23.1µM* | 0.0% | 37.0% | 8.7%
O=C(CCl)N(c1ccccc1)C1CCCCC1 | -101.2* | 2.59µM* | 2.91µM* | 16.4µM* | 0.708µM* | 3.55µM*
CCC(=O)c1c[nH]c(C(=O)N2CCN(c3ccccc3)CC2)c1 | 9.1 | 10.4% | -14.4% | -9.6% | 21.6% | 4.3%
COc1ccc(S(=O)(=O)Nc2ccc3c(c2)C(=O)N([C@H](C)CO)C[C@H](C)[C@@H](CN(C)S(=O)(=O)c2ccccc2)O3)cc1 | -14.1 | 20.6µM* | ? | ? | nt | nt
Cc1onc(-c2ccccc2)c1C(=O)NC1CCCCC1C (stereo not given) | 8.0 | ? | -14.3% | nt | nt | nt
Cc1cc(C)c2nc(NC(=O)C3CC(=O)N(Cc4ccco4)C3)sc2c1 (stereo not given) | -70.9* | ? | ? | -15.5% | ? | -12.2%[10 µM]
CC(C)(C)NC(=O)C(C1CC1)n1c(=O)c(-c2cc3ccccc3[nH]2)nc2ccccc21 (stereo not given) | -14.0 | 18.4µM* | ? | nt | nt | nt
Oc1ccc(C2CNCc3sccc32)cc1O (stereo not given) | 2.9 | 14.6µM* | 20.6µM* | 1.4% | nt | nt
CCCCCCCCCCCC(=O)OCC(O)CO (stereo not given) | nt | -3.4% | -21.9% | nt | 8.1%[10 µM] | -1.1%
O=C(O)c1ccccc1NS(=O)(=O)c1cccc(-n2sc3ccccc3c2=O)c1 | -93.1* | 14.6µM* | 8.2µM* | 15.2% | 10.5% | ?
C/C(=N\NC(=O)c1nnn(-c2nonc2N)c1CN(C)c1ccccc1)c1ccccn1 | 80.2 | 4.61µM* | 4.61µM* | ? | -39.0% | ?
CC[C@H](C)[C@H](NC(=O)[C@H](C)NC(=O)[C@H](Cc1cnc[nH]1)NC(=O)[C@@H]1CCCN1C(=O)CNC(=O)[C@H](CC(C)C)NC(=O)[C@H](CC(C)C)NC(=O)[C@H](Cc1ccc(O)cc1)NC(=O)CNC(=O)[C@H](C)NC(=O)[C@H](CO)NC(=O)[C@H](CC(N)=O)NC(=O)[C@H](CC(C)C)NC(=O)[C@@H](NC(=O)[C@H](Cc1c[nH]c2ccccc12)NC(=O)CN)[C@@H](C)O)C(=O)N[C@@H](CC(=O)O)C(=O)N[C@@H](CC(N)=O)C(=O)N[C@@H](Cc1cnc[nH]1)C(=O)N[C@@H](CCCNC(=N)N)C(=O)N[C@@H](CO)C(=O)N[C@@H](Cc1ccccc1)C(=O)N[C@@H](CO)C(=O)N[C@@H](CC(=O)O)C(=O)N[C@@H](CCCCN)C(=O)N[C@@H](Cc1cnc[nH]1)C(=O)NCC(=O)N[C@@H](CC(C)C)C(=O)N[C@H](C(N)=O)[C@@H](C)O | nt | nt | nt | nt | -21.1% | 0.3%
COc1ccc(Nc2ccc(S(=O)(=O)N3CCCCCC3)cc2[N+](=O)[O-])cc1 | ? | ? | 23.1µM* | -11.8% | 31.7% | 5.6%
COCCNC(=O)c1c[nH]c2ccc(S(=O)(=O)N3CCc4ccccc43)cc2c1=O | ? | 14.6µM* | 6.51µM* | 10.3µM* | ? | -28.2%
S=c1[nH]ncn1/N=C/c1ccccc1 | 19.1 | ? | 23.1µM* | 3.4% | ? | ?
CCCCOc1ccc(S(=O)(=O)N2CCN(c3ccccc3OCC)CC2)cc1 | nt | -25.6% | ? | nt | nt | nt
COc1ccc(C(=O)N2CCC[C@@]3(CCN(CC(C)C)C3)C2)cc1 | nt | 7.0% | -15.6% | nt | -0.2% | -4.6%
S=C([S-])NCCNC(=S)[S-].[Zn+2] | nt | nt | nt | nt | -14.7% | 7.5%
CCOc1ccc(NC(=O)C2=NN(c3ccccc3)C(=O)CC2)cc1S(=O)(=O)N1CCCCC1 | -10.2 | ? | ? | -28.1% | nt | nt
O=C(C[C@H]1CC[C@H]2[C@@H](COC[C@@H](O)CN2C(=O)c2cnccn2)O1)NCc1ccc(Oc2ccccc2)cc1 | 8.1 | ? | ? | nt | nt | nt
Cc1ccccc1NC(=O)CSc1nnc(C)c(=O)[nH]1 | -7.3 | 10.6% | -11.8% | -3.1% | -23.4% | -16.1%
CCN(CC)S(=O)(=O)c1ccc(C(=O)Nc2cc(S(=O)(=O)N3CCOCC3)ccc2O)cc1 | 6.0 | -22.4% | ? | 3.1% | nt | nt
Cc1ccc(NC(=O)CN2C(=O)c3cccnc3Oc3ccc(Cl)cc32)cc1 | nt | 20.6µM* | 29.1µM* | nt | nt | nt
SMILES | IL-1B inflam inh | TDP1 cell CPT | TDP1 cell noCPT | ELG1 repair inh | RORg inh | VP16 counter
CCOC(=O)NC(=S)Nc1cccc(C)n1 | -5.7 | -6.2% | -4.8% | nt | nt | nt
COCCCNc1ccc([N+](=O)[O-])cc1C(=O)Nc1cccc(C)n1 | 21.7 | -8.4% | -18.8% | ? | 16.9% | -0.9%
CCCCc1ccc(NC(=O)CSc2nc3ncccc3[nH]2)cc1 | -5.7 | 2.59µM* | 1.16µM* | -9.5% | 20.1% | -13.8%
COc1ccc(S(=O)(=O)Nc2ccccc2C(=O)Nc2nc(-c3ccc(F)cc3)cs2)cc1OC | ? | ? | 16.4µM* | 14.6µM* | ? | ?
Cc1cc(C(F)(F)F)n2nc(C)c(-c3ccc(Cl)cc3)c2n1 | -18.3 | -0.8% | 1.0% | 13.2% | -24.2% | -10.2%
Cc1onc(-c2ccccc2Cl)c1C(=O)Nc1cccc2cccnc12 | -19.9 | 9.2µM* | 4.11µM* | ? | -27.9%[10 µM] | 3.3%
COc1ccc(/C=C2\CCc3ccccc3C2=O)cc1CN1CCOCC1 | -10.2 | ? | ? | ? | ? | 12.9%
Cc1cccc(C(=O)Nc2ccccc2C(=O)OCc2c(C)noc2C)c1 | -57.2* | -15.7% | ? | ? | -5.4% | -0.3%
CC(NC(=O)C12CC3CC(CC(C3)C1)C2)C(=O)N/N=C/C1=C(N2CCOCC2)C(=C\c2cccc([N+](=O)[O-])c2)/CC1 (stereo not given) | -26.8 | ? | 11.6µM* | 6.51µM* | -13.2% | 5.1%
Oc1ccccc1/C=N/Nc1nc2ccccc2o1 | 48.9 | 3.26µM* | 2.91µM* | ? | 0.501µM* | 3.98µM*
CCc1cccc2c(-c3ccccc3)c3c(nc12)OCC3 | nt | nt | nt | nt | 4.1% | 5.0%
N#C/C(=C/c1ccc(N2CCOCC2)o1)c1ccc(Br)cc1 | -106.0* | 9.2µM* | 14.6µM* | ? | -90.8% | 5.62µM*
Cn1[nH]cc(C=NC(N)=O)c1=O | 0.0 | -10.7% | -18.6% | nt | nt | nt
COc1ccc(Cl)cc1NC(=O)c1cccc(S(=O)(=O)Nc2c(C)n(C)n(-c3ccccc3)c2=O)c1 | 9.0 | -23.8% | -29.7% | nt | nt | nt
O=C(N/N=C/c1ccc(Br)s1)c1ccccc1[N+](=O)[O-] | -4.4 | -0.5% | -27.7% | -15.6% | 2.51µM* | 6.31µM*
Cc1ccc(C)c(OCCC(=O)NCCc2ccc(Cl)cc2)c1 | 3.6 | -27.0% | ? | -1.7% | 16.1% | -1.6%
CCOc1ccccc1NC(=O)n1ncc2cc(Cl)ccc21 | nt | -14.4% | ? | nt | nt | nt
CCOC(=O)c1c(NC(=O)CSc2nnc(-c3ccco3)o2)sc(C(C)=O)c1C | 18.0 | ? | 13µM* | nt | -24.1% | -7.3%
COC(=O)[C@]12CCCCC=C1N(Cc1ccco1)C(=O)[C@H](CC(=O)NCCc1ccccc1OC)C2 | -12.2 | ? | ? | nt | nt | nt
CCOC(=O)C1=C(CN2CCN(c3ccc(Cl)cc3)CC2)NC(=O)NC1c1ccc(OC)cc1 (stereo not given) | nt | 20.6µM* | 25.9µM* | nt | nt | nt
Cc1cccc(Nc2nc(-c3c(C)nc4ccccn34)cs2)c1 | -96.1* | 13µM* | 11.2µM* | ? | 12.6µM* | ?
